Assay results taken from PubChem BioAssay (Tox21).
Records with an inconclusive call do not appear. The source made the active and inactive calls. Unless noted, calls follow the shape of the dose curve; as a rule, active = well fitted curve in the direction sought with a large enough effect in the repeat runs; inconclusive = weak or mixed curves; inactive = no such curve, though single readings can be large; an effect the other way counts as inactive or inconclusive.

Assays:
[1] = A CellTox Green Cytotoxicity Assay to monitor cytotoxicity in HEK293 cells - 32 hour (AID 1224881); also: nearly all actives have a fitted effect of over 40% in size
Method in brief: (§1)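 Tox21 screen in HEK293: membrane-impermeant cyanine dye fluoresces on binding dead-cell DNA; compound pinned 5 h post-seeding, plates held at 37 C, signal read repeatedly through 40 h.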

[2] = A CellTox Green Cytotoxicity Assay to monitor cytotoxicity in HepG2 cells - 0 hour (AID 1224882); also: nearly all actives have a fitted effect of over 35% in size
Method in brief: (§2)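 Measurements at 0, 8, 16, 24, 32 and 40 h of treatment captured CellTox Green fluorescence in HepG2 cells that had been co-plated with reagent and preincubated 5 h at 37 C/5% CO2.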

[3] = A CellTox Green Cytotoxicity Assay to monitor cytotoxicity in HepG2 cells - 32 hour (AID 1224883); also: nearly all actives have a fitted effect of over 50% in size
Method in brief: as §2

[4] = A CellTox Green Cytotoxicity Assay to monitor cytotoxicity in HEK293 cells - 8 hour (AID 1224884); also: nearly all actives have a fitted effect of over 35% in size
Method in brief: as §1

[5] = qHTS RealTime-Glo MT Cell Viability Assay in HepG2 cells - 16 hour (AID 1224885); also: nearly all actives have a fitted effect of over 50% in size
Method in brief: (§3)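 Viability was tracked continuously by NanoLuc luminescence from prosubstrate reduced by living HepG2 cells, at successive time points over 40 h of compound exposure. Cells with reagent were preincubated 5 h at 37 °C before compound addition.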

[6] = qHTS RealTime-Glo MT Cell Viability Assay in HEK293 cells - 24 hour (AID 1224886); also: top concentration of the series differs between compounds; nearly all actives have a fitted effect of over 50% in size
Method in brief: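 Viability tracked continuously by luminescence as live cells reduce a prosubstrate for NanoLuc; HEK293 cells preincubated 5 h, compound-treated at 37 C, and read at 0, 8, 16, 24, 32 and 40 h.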

[7] = qHTS RealTime-Glo MT Cell Viability Assay in HEK293 cells - 8 hour (AID 1224887); also: top concentration of the series differs between compounds; nearly all actives have a fitted effect of over 50% in size
Method in brief: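 HEK293 + NanoLuc + prosubstrate, 600 cells/well; 5 h, 37 C/5% CO2; compound 23 nL in DMSO by pintool; 37 C; luminescence read at 0, 8, 16, 24, 32 and 40 h time points.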

[8] = A CellTox Green Cytotoxicity Assay to monitor cytotoxicity in HEK293 cells - 16 hour (AID 1224888); also: nearly all actives have a fitted effect of over 35% in size
Method in brief: as §1

[9] = qHTS RealTime-Glo MT Cell Viability Assay in HepG2 cells - 0 hour (AID 1224889); also: nearly all actives have a fitted effect of over 50% in size
Method in brief: as §3

[10] = qHTS assay to identify small molecule antagonists of the estrogen receptor alpha (ER-alpha) signaling pathway using the BG1 cell line in the presence of 0.1 nM 17-beta-estradiol - cell viability counter screen (AID 1259241); also: nearly all actives have a fitted effect of over 40% in size
Method in brief: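 Viability in VM7Luc4E2 cells after 22 hr compound exposure under 0.1 nM 17beta-estradiol stimulation, by CellTiter-Fluor.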

[11] = qHTS assay to identify small molecule antagonists of the androgen receptor (AR) signaling pathway using the MDA cell line in the presence of 0.5 nM R1881 - cell viability counter screen (AID 1259242); also: nearly all actives have a fitted effect of over 45% in size
Method in brief: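 Concentration-response screen of compounds for toxicity in MDA-kb2 reporter cells: 16 hr at 37C with 0.5 nM R1881, endpoint live-cell protease fluorescence measured in the reporter wells.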

[12] = molecular target: Androgen receptor (Homo sapiens) (UniProt P10275); assay: qHTS assay to identify small molecule antagonists of the androgen receptor (AR) signaling pathway using the MDA cell line in the presence of 0.5 nM R1881 (AID 1259243); also: nearly all actives have a fitted effect of over 50% in size
Method in brief: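 With R1881 held at 0.5 nM (final), compound effects on MMTV-luciferase expression in MDA-kb2 cells were scored by luminescence after a 16 hr, 37C incubation.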

[13] = molecular target: Estrogen receptor (Homo sapiens) (UniProt P03372); assay: qHTS assay to identify small molecule antagonists of the estrogen receptor alpha (ER-alpha) signaling pathway using the BG1 cell line in the presence of 0.1 nM 17-beta-estradiol (AID 1259244); also: nearly all actives have a fitted effect of over 50% in size
Method in brief: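 Compounds were tested against 0.1 nM (final) 17beta-estradiol in VM7Luc4E2 cells, which express full-length ER-alpha and an ERE-luciferase reporter; luminescence was recorded following 22 h exposure.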

[14] = qHTS assay to identify small molecule HDAC inhibitors (AID 1259364);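 also: wild-type HCT-116 cells with endogenous class I/II HDAC activity; top concentration of the series differs between compounds; nearly all actives have a fitted effect of over 45% in size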
Method in brief: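 Screening used wild-type human colon HCT-116 cells incubated overnight, dosed with compounds for 2 hours, and assayed with a homogeneous luminogenic HDAC I/II reagent for 30 minutes at room temperature.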

[15] = qHTS assay to identify small molecule HDAC inhibitors - cell viability counter screen (AID 1259365)
Method in brief: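 Cytotoxicity was gauged in wild-type HCT-116 cells after a brief 2hr treatment with DMSO-dissolved compounds at 37C and 5% CO2, using CellTiter-Glo luminescence developed for 30min at room temperature.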

[16] = qHTS assay to identify small molecule agonists of the sonic hedgehog signaling (Shh) pathway - cell viability counter screen (AID 1259366); also: nearly all actives have a fitted effect of over 50% in size
Method in brief: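 Stable Gli1-Luc NIH/3T3 clone, 2,000 cells/well. Compound exposure 24hr at 37C. Read-out: CellTiter-Fluor fluorescence.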

[17] = qHTS assay to identify small molecule antagonists of the sonic hedgehog signaling (Shh) pathway - cell viability counter screen (AID 1259367); also: nearly all actives have a fitted effect of over 55% in size
Method in brief: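 Cytotoxicity was assessed in parallel with Shh reporter activity by measuring live-cell protease fluorescence (CellTiter-Fluor) in NIH/3T3 cells stably carrying Gli1-Luc, treated with compound under conditioned medium stimulation for 23 hr plus 1 hr reagent incubation.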

[18] = qHTS assay to identify small molecule phospholipidosis (PLD) inducers (AID 1259344; active = well fitted curve in the direction sought with a large enough effect; an effect the other way counts as inactive or inconclusive)
Method in brief: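 Cells (HepG2, 900 per well) attach for 4 h, receive LipidTOX Red and compound together, incubate 24 h at 37 C, are fixed 30 min with paraformaldehyde/Hoechst, then imaged at one site per well.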

[19] = qHTS assay to identify small molecule agonists of the sonic hedgehog signaling (Shh) pathway (AID 1259368; calls by dose curve;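 also: NIH/3T3-derived 3T3Gli1-Luc cells carrying a stable Gli1-driven firefly luciferase reporter; series mostly up to about 92 µM; nearly all actives have a fitted effect of over 15% in size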)
Method in brief: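 Hedgehog pathway agonism scored by increased firefly luciferase luminescence in 3T3Gli1-Luc cells treated 24 hr at 37 C; detection used a 30 min room-temperature reagent incubation.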

[20] = A CellTox Green Cytotoxicity Assay to monitor cytotoxicity in HepG2 cells - 8 hour (AID 1224890); also: nearly all actives have a fitted effect of over 45% in size
Method in brief: as §2

Measured: Potency

Chain of Estrogen receptor (Homo sapiens) (P03372 whole entry, looked up): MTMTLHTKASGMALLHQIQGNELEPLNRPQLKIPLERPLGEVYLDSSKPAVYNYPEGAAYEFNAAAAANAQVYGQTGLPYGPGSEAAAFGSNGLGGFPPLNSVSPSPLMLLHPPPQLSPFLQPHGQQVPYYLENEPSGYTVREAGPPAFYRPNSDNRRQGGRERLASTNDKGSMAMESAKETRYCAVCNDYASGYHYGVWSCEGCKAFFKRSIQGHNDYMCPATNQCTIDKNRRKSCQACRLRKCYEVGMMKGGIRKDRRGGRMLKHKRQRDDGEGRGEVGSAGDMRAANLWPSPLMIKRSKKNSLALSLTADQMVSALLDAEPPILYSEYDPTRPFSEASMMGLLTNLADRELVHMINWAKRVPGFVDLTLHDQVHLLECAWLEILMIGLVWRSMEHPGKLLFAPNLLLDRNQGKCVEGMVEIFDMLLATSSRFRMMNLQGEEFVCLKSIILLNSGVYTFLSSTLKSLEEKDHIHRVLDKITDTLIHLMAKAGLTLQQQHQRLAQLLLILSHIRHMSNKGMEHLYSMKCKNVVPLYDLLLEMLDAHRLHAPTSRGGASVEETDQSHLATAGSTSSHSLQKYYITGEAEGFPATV
Chain of Androgen receptor (Homo sapiens) (P10275 whole entry, looked up): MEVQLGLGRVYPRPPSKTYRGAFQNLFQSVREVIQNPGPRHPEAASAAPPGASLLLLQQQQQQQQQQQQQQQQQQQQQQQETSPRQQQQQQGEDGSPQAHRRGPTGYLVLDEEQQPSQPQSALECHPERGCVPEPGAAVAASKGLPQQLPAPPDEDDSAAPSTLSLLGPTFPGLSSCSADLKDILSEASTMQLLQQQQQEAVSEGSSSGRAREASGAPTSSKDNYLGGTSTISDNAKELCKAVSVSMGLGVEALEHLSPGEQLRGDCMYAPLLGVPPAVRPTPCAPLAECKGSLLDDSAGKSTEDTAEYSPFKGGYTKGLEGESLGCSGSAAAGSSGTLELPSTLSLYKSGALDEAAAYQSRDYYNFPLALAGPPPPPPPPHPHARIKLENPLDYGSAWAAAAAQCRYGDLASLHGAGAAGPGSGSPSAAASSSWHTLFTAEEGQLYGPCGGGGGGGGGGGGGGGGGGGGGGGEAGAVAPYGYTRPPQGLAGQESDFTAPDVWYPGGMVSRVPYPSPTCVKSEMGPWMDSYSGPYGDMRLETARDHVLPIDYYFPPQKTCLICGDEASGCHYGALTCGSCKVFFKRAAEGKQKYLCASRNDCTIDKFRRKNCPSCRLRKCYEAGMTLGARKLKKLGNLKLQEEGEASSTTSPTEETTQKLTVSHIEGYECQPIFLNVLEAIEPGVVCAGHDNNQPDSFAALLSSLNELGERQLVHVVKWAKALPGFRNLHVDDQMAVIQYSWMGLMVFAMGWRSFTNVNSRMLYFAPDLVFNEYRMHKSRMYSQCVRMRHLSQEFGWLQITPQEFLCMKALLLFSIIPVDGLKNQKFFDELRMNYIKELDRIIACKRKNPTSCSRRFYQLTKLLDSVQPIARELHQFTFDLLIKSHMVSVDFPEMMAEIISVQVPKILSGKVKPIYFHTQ

O=C(O)CCSCCC(=O)O
inactive: [1] | [2] | [3] | [4] | [5] | [6] | [7] | [8] | [9] | [10] | [11] | [12] | [13] | [14] | [15] | [16] | [17]

Nc1ccn([C@@H]2O[C@H](CO)[C@@H](O)C2O)c(=O)n1 (some centres undefined)
inactive: [1] | [2] | [3] | [4] | [5] | [6] | [7] | [8] | [9] | [10] | [11] | [18] | [14] | [15] | [16] | [17] | [19]

CCC(C)(CCCC(C)C)OC(C)=O (centres undefined)
inactive: [1] | [2] | [3] | [4] | [5] | [6] | [8] | [9] | [20] | [11] | [13] | [14] | [15] | [17] | [19]

CC(C)(CCC(=O)O)C(=O)O
inactive: [1] | [2] | [3] | [4] | [5] | [6] | [7] | [8] | [9] | [10] | [11] | [13] | [14] | [15] | [16] | [17] | [19]

CCN(CC#N)c1cccc(C)c1
inactive: [1] | [2] | [3] | [4] | [5] | [6] | [7] | [8] | [9] | [10] | [11] | [13] | [14] | [15] | [16] | [17] | [19]

CCN(C=O)CC
inactive: [1] | [2] | [3] | [4] | [5] | [6] | [7] | [8] | [9] | [20] | [10] | [11] | [14] | [15] | [16] | [17] | [19]

CCC(=O)OCc1ccccc1
inactive: [1] | [2] | [3] | [4] | [5] | [6] | [7] | [8] | [9] | [20] | [10] | [11] | [14] | [15] | [16] | [17] | [19]

CC(C#N)(CCC(=O)O)N=NC(C)(C#N)CCC(=O)O (centres undefined)
inactive: [1] | [2] | [3] | [4] | [5] | [6] | [7] | [8] | [9] | [20] | [10] | [11] | [14] | [15] | [16] | [17] | [19]

NC(=O)NC1N=C([O][Al])NC1=O (centres undefined)
inactive: [1] | [2] | [3] | [4] | [5] | [6] | [7] | [8] | [9] | [20] | [11] | [12] | [14] | [15] | [17] | [19]

Clc1cc(Cl)c(Cl)nc1Cl
inactive: [1] | [2] | [3] | [4] | [5] | [6] | [8] | [9] | [20] | [10] | [11] | [14] | [15] | [17]

O=C(O)c1cn(C2CC2)c2cc(N3CCNCC3)c(F)cc2c1=O
inactive: [1] | [2] | [3] | [4] | [5] | [6] | [7] | [8] | [9] | [10] | [11] | [13] | [18] | [14] | [15] | [16] | [17] | [19]

CCCO[Si](OCCC)(OCCC)OCCC
inactive: [1] | [2] | [3] | [4] | [5] | [6] | [7] | [8] | [9] | [20] | [11] | [13] | [14] | [15] | [16] | [17] | [19]

CCCCCC(C)N (centres undefined)
inactive: [1] | [2] | [3] | [4] | [5] | [6] | [7] | [8] | [9] | [10] | [11] | [12] | [18] | [14] | [15] | [16] | [17] | [19]

C=C[Si](OC(C)=O)(OC(C)=O)OC(C)=O
inactive: [1] | [2] | [3] | [4] | [5] | [6] | [8] | [9] | [20] | [11] | [12] | [13] | [14] | [15] | [16]

CCCCCCCCCCCCCCCCCCO
inactive: [1] | [2] | [3] | [4] | [5] | [6] | [7] | [8] | [9] | [10] | [11] | [13] | [18] | [14] | [15] | [17] | [19]
